From article PMC5700166
Positions count from the first letter of the chain named.

Assays:
Assay in all cases: protein-binding microarray (PBM); PBM: ~300 nM protein, 6 mM HEPES pH 7.8, 80 mM KCl, 0.5 mM EDTA, 0.5 mM EGTA, 6% glycerol, 35 ng/ul poly-dIdC, 1% milk, 1 h, room temperature; Ap Aiptasia and Nv Nematostella (sea anemones) / Co Capsaspora / Aq Amphimedon (sponge) / Dm Drosophila / Hu human; RHD is the Rel homology domain; high values mean tight binding
Settings in all cases: dsDNA, one strand shown
[1] = molecular target: T1, GST-Ap-NF-kB RHD (Exaiptasia pallida (Aiptasia), UniProt A0A913YAJ5 2-422)
T1 sequence: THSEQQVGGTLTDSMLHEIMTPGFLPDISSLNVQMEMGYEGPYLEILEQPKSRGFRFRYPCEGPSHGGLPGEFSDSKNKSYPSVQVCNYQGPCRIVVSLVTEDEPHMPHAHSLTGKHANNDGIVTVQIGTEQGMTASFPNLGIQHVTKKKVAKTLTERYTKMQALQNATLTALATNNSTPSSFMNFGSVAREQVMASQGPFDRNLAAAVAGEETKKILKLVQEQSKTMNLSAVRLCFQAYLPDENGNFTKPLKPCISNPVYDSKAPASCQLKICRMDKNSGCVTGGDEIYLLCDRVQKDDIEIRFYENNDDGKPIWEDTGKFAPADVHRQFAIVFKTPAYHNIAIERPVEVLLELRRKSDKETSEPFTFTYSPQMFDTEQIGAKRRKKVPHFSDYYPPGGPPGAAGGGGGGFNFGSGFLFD

[2] = molecular target: T2, GST-Nv-NF-kB (Cys allele) (Nematostella vectensis, UniProt E5G601 2-411)
T2 sequence: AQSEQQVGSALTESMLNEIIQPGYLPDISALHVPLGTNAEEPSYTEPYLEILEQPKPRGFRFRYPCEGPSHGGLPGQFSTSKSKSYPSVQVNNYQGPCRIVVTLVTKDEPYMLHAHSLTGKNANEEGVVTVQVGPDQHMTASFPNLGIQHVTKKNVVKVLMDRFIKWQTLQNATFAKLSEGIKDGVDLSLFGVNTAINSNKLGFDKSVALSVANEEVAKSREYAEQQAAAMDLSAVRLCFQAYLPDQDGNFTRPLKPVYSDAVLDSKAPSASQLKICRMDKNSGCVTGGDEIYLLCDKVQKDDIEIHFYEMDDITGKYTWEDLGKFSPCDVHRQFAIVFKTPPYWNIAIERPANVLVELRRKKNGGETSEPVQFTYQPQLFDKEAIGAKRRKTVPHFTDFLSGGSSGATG

[3] = molecular target: T3, GST-Nv-NF-kB (Ser allele) (Nematostella vectensis, UniProt A7UNT2 2-411)
T3 sequence: T2 sequence with Q21R, C66S, S207N, E215Q, V217A, E225K, A268E, D399E

[4] = molecular target: T4, GST-Co-NF-kB (Capsaspora owczarzaki, UniProt F1ARL5 200-546)
T4 sequence: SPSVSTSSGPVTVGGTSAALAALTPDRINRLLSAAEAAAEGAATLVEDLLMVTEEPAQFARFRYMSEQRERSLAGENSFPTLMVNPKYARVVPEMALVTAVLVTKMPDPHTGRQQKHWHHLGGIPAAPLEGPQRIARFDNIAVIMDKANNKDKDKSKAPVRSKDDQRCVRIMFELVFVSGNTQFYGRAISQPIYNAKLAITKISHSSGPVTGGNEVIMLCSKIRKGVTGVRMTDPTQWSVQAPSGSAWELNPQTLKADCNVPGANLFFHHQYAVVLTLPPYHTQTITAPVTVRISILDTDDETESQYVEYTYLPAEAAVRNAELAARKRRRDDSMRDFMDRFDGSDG

[5] = molecular target: T5, GST-Dm-Relish (Drosophila melanogaster, UniProt Q94527 99-473)
T5 sequence: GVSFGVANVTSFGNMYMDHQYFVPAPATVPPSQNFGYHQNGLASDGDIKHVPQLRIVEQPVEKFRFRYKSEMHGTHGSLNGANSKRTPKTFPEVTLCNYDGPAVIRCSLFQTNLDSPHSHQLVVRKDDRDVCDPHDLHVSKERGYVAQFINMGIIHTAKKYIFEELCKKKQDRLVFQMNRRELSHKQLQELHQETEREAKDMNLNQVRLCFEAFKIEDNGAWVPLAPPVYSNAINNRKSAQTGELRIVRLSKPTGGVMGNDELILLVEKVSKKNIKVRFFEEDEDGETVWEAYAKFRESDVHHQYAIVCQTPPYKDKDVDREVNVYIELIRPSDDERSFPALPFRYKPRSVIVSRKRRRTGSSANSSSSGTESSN

[6] = molecular target: T6, GST-Aq-NF-kB (Amphimedon queenslandica, UniProt A9Y5G7 2-389)
T6 sequence: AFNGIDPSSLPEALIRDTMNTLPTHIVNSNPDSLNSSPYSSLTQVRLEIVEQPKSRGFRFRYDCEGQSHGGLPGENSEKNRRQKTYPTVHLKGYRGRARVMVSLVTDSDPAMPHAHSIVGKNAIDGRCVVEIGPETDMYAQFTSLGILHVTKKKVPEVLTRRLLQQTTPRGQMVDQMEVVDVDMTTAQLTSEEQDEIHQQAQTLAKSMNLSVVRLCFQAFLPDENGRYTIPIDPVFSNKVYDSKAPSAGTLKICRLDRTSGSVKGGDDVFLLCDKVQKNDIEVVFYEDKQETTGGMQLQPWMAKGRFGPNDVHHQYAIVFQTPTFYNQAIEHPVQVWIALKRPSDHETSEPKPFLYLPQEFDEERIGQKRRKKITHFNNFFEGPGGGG

[7] = molecular target: GST-Hu-p50 (Homo sapiens, UniProt P19838 7-356)
Chain of GST-Hu-p50 (P19838 7-356): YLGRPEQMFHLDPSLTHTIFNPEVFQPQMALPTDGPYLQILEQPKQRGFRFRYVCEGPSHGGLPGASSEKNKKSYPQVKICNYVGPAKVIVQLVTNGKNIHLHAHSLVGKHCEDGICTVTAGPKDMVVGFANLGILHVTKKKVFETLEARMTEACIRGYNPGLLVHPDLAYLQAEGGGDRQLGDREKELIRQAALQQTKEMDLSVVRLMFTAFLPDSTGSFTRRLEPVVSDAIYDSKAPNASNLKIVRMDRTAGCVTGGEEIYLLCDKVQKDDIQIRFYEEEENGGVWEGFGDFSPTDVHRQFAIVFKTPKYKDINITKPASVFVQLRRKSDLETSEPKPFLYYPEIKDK

Row | Sequence | binding signal [1] [z-score] | binding signal [2] [z-score] | binding signal [3] [z-score] | binding signal [4] [z-score] | binding signal [5] [z-score] | binding signal [6] [z-score] | binding signal [7] [z-score]
1 | CCGATTAACATCACAGTTCCCCCTGATGTTAATCGGGTCTTGATTCGCTTGACGCTGCTG | 6.94 | 6.16 | 7.51 | 8.18 | 3.79 | 4.7 | 5.66
2 | CCGATTAACATCAATATTTTCCCTGATGTTAATCGGGTCTTGATTCGCTTGACGCTGCTG | 4.35 | 6.75 | 8.82 | 6.01 | 2.69 | 4.5 | 5.3
3 | CCGATTAACATCAAAAAATACCCTGATGTTAATCGGGTCTTGATTCGCTTGACGCTGCTG | 6.17 | 9.78 | 8.7 | 3.1 | 8.93 | 8.03 | 6.73
4 | CCGATTAACATCAGGGGGATACATGATGTTAATCGGGTCTTGATTCGCTTGACGCTGCTG | 5.54 | 4.96 | 5.54 | 6.27 | 3.6 | 4.35 | 5.05
5 | CCGATTAACATCAGGGAACCCCCTGATGTTAATCGGGTCTTGATTCGCTTGACGCTGCTG | 13 | 11.8 | 10.7 | 3.7 | 11 | 11.1 | 7.62
6 | CCGATTAACATCAATATATTCCCTGATGTTAATCGGGTCTTGATTCGCTTGACGCTGCTG | 4.19 | 4.64 | 4.95 | 4.09 | 2.1 | 3.52 | 2.88
7 | CCGATTAACATCAAACTTCCCCCTGATGTTAATCGGGTCTTGATTCGCTTGACGCTGCTG | 7.75 | 7.86 | 9.14 | 9.35 | 7.36 | 7.49 | 6.72
8 | CCGATTAACATCACTATATCCCCTGATGTTAATCGGGTCTTGATTCGCTTGACGCTGCTG | 4.49 | 4.08 | 5.9 | 3.51 | 2.01 | 2.75 | 3.18
9 | CCGATTAACATCAGATTCCCCCCTGATGTTAATCGGGTCTTGATTCGCTTGACGCTGCTG | 8.5 | 7.01 | 8.24 | 10 | 6.72 | 6.38 | 7.1
10 | CCGATTAACATCAAATTTCCCAATGATGTTAATCGGGTCTTGATTCGCTTGACGCTGCTG | 2.25 | 4.12 | 3.77 | 3.94 | 2.51 | 3.58 | 3.39
11 | CCGATTAACATCAAAAATACCCTTGATGTTAATCGGGTCTTGATTCGCTTGACGCTGCTG | 5.7 | 9.05 | 7.74 | 1.68 | 7.04 | 7.5 | 6.41
12 | CCGATTAACATCAATTATTCCCCTGATGTTAATCGGGTCTTGATTCGCTTGACGCTGCTG | 6.67 | 9.08 | 9.75 | 9.22 | 5.24 | 5.63 | 6.11
13 | CCGATTAACATCACGAATTCCCCTGATGTTAATCGGGTCTTGATTCGCTTGACGCTGCTG | 8.93 | 10.1 | 10.9 | 7.11 | 6.96 | 6.73 | 6.95
14 | CCGATTAACATCAATAAAACCCCTGATGTTAATCGGGTCTTGATTCGCTTGACGCTGCTG | 5.73 | 5.27 | 5.34 | 2.26 | 7.35 | 5.25 | 6.19
15 | CCGATTAACATCAGGGAACCACCTGATGTTAATCGGGTCTTGATTCGCTTGACGCTGCTG | 6.9 | 5.68 | 4.58 | 1.22 | 9.5 | 6.96 | 5.71
16 | CCGATTAACATCAAAAGAACCCCTGATGTTAATCGGGTCTTGATTCGCTTGACGCTGCTG | 4.18 | 3.46 | 3.14 | 2.76 | 5.45 | 4.8 | 4.47
17 | CCGATTAACATCAGGGGGTGCACTGATGTTAATCGGGTCTTGATTCGCTTGACGCTGCTG | 3.65 | 2.71 | 3.9 | 2.55 | 6.6 | 4.95 | 4.23
18 | CCGATTAACATCAAAGTCCCCCGTGATGTTAATCGGGTCTTGATTCGCTTGACGCTGCTG | 6.78 | 5.8 | 6.12 | 6.7 | 7.35 | 5.87 | 5.37
19 | CCGATTAACATCAAATTATCCCCTGATGTTAATCGGGTCTTGATTCGCTTGACGCTGCTG | 6.03 | 6.6 | 8.6 | 6.1 | 3.57 | 5.25 | 5.28
20 | CCGATTAACATCACCGTGGGAAATGATGTTAATCGGGTCTTGATTCGCTTGACGCTGCTG | 1.9 | 2.4 | 2.68 | 3.18 | 1.32 | 1.95 | 2.29
21 | CCGATTAACATCAAGGGGGAAACTGATGTTAATCGGGTCTTGATTCGCTTGACGCTGCTG | 7.59 | 7.46 | 9.77 | 8.9 | 4.03 | 5.71 | 7.63
22 | CCGATTAACATCATAAATCCCCATGATGTTAATCGGGTCTTGATTCGCTTGACGCTGCTG | 6.78 | 7.56 | 9.37 | 3.91 | 7.13 | 5.14 | 7.11
23 | CCGATTAACATCACCATTTCCCCTGATGTTAATCGGGTCTTGATTCGCTTGACGCTGCTG | 5.75 | 6.95 | 9.62 | 6.17 | 2.11 | 4.32 | 5.3
